Unmarked numbers belong to inactive results. Activity calls are given as the source filed them. Calls follow the shape of the full dose curve.
assay: qHTS assay to identify small molecule agonists of the sonic hedgehog signaling (Shh) pathway (AID 1259368); conditions: NIH/3T3 Gli1-Luc reporter, luciferase, 24 h; series mostly up to 92.4 µM; activity change: at the top concentration; also: nearly all actives have a fitted effect of over 15% in size;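 as to activity change: NIH/3T3-derived 3T3Gli1-Luc cells carrying a stable Gli1-driven firefly luciferase reporter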
From the text: National Center for Advancing Translational Sciences [NCATS]
NIH Chemical Genomics Center [NCGC]
U.S. Environmental Protection Agency [EPA]
National Institutes of Environmental Health Sciences [NIEHS]
National Toxicology Program [NTP]
The sonic hedgehog (Shh) pathway is essential for normal embryonic development. Dysregulation of the Shh pathway can cause severe developmental defects in organs. Therefore chemicals that interfere with the pathway are potential developmental toxicants. A cell line designated 3T3Gli1-Luc (DMB/OARSA/CFSAN/FDA, Laurel, MD), a NIH/3T3 derived clone containing stably integrated Gli1-Luc reporter is used to detect chemical interference of the Shh pathway, by changes in the expression of the firefly Luc gene under the control of the Gli1 transcriptional response element. This cell line was used to screen Tox21 libraries for identifying and prioritizing the potential developmental toxicants that interfere Shh pathway.
3T3 Gli1-Luc cells were dispensed at 2,000 per well in 5uL of culture medium into white solid bottom 1536-well plates (Greiner Bio-One, Monroe, NC) using a Multidrop Combi (Thermo Scientific, Waltham, MA) dispenser. The assay plates were incubated at 37 C and 5% CO2 for 4hr, and then 23nL of compounds dissolved in DMSO and positive control were transferred using a Pintool station (Wako, San Diego, CA). The assay plates were incubated at 37C and 5% CO2 for 24hr. For luciferase read, 4uL of Amplite Luciferase reporter gene assay reagent (AAT Bioquest, Inc. Sunnyvale, CA) was added to each well of the assay plates using Flying Reagent Dispenser (FRD, Aurora Discovery, San Diego, CA) and incubated at room temperature for 30min. The luminescence signal was measured using a ViewLux plate reader (Perkin Elmer, Shelton, CT).
% is scaled to controls: 0 for no effect and ±100 for the full control effect; potency is read from the fitted curve at half-maximal effect.

| Structure (SMILES) | activity change | Potency |
| --- | --- | --- |
| Cc1nc2n(c(=O)c1CCN1CCC(c3noc4cc(F)ccc34)CC1)CCCC2 | 1.25% [at 42.5 µM, active compounds read high] | – |
| CC(C)(C)C1CCC(=O)CC1 | -3.87% | – |
| COC(=O)Nc1nc2ccc(C(=O)c3ccccc3)cc2[nH]1 | 3.47% [at 42.5 µM, active compounds read high] | – |
| Nc1ccc(Oc2ccc(Cl)cc2)cc1 | -2.9% | – |
| CC1=CCC(=C(C)C)CC1 | 0.598% | – |
| CCOc1ccc2ccccc2c1C(=O)N[C@@H]1C(=O)N2[C@@H]1SC(C)(C)[C@@H]2C(=O)O | 0.075% [at 42.5 µM, active compounds read high] | – |
| CCC(C)(CCC(C)C)C(=O)[O][Sn]([CH3])([CH3])[O]C(=O)C(C)(CC)CCC(C)C (stereo not given) | 0.263% | – |
| CCCCCCCCCCCCCC[N+](C)(C)C | – | inactive |
| CC(C(=O)O)c1ccc2c(c1)[nH]c1ccc(Cl)cc12 (stereo not given) | 0.053% [at 42.5 µM, active compounds read high] | – |
| S=c1nccc[nH]1 | 0.682% | – |
| CC1(C)[C@@H](O)CC[C@]2(C)[C@H]3C(=O)C=C4[C@@H]5C[C@@](C)(C(=O)O)CC[C@]5(C)CC[C@@]4(C)[C@]3(C)CC[C@@H]12 | -3.07% | – |
| C#C[C@]1(OC(C)=O)CC[C@H]2[C@@H]3CCC4=C[C@@H](OC(C)=O)CC[C@@H]4[C@H]3CC[C@@]21C | 0.939% [at 42.5 µM, active compounds read high] | – |
| O=C1c2ccccc2C(=O)N1SC1CCCCC1 | – | inactive |
| COc1ccc(NC(=O)CC(C)=O)cc1 | 1.02% | – |
| Cc1ccc(N/N=c2\c(=O)cc/c(=N\Nc3ccc(S(=O)(=O)O)cc3)c2=O)c(C)c1 | -0.775% | – |
| Cc1ccc(C)cc1 | 0.407% | – |
| Cc1ccc(O)c(O)c1 | -20.5% | – |
| CCCCCC/C=C\CCCCCCCC(=O)O | -0.984% | – |
| O=C1C(c2[nH]c3ccc(S(=O)(=O)O)cc3c2O)=Nc2ccc(S(=O)(=O)O)cc21 | -3.78% | – |
| C=C(C)c1cccc(C(=C)C)c1 | -0.688% | – |

| Structure (SMILES) | activity change | Potency |
| --- | --- | --- |
| CCN(CC)C(=O)c1cc(S(=O)(=O)Cc2ccccc2)c(N2CCC(c3ccccc3)CC2)cc1N(CC)CCN(C)C | -15.1% [at 42.5 µM, active compounds read high] | – |
| CC(C)Cn1cnc2c(N)nc3ccccc3c21 | 3.39% [at 18.9 µM, active compounds read high] | – |
| Nc1nc2c(ncn2COCCO)c(=O)[nH]1 | -0.16% [at 42.5 µM, active compounds read high] | – |
| CC(=O)OCC=C(C)C | 1.18% [at 42.5 µM, active compounds read high] | – |
| CCOC(=O)NNc1ccc(N(CC)CC(C)O)nn1 (stereo not given) | -1.16% [at 42.5 µM, active compounds read high] | – |
| CN(C)Cc1cc(C(C)(C)C)c(O)c(C(C)(C)C)c1 | 0.18% | – |
| Oc1c(I)cc(Cl)c2cccnc12 | – | 38.5 µM (active) |
| Cc1cc(-n2nc3ccc(Cl)cc3n2)c(O)c(C(C)(C)C)c1 | 0.18% [at 42.5 µM, active compounds read high] | – |
| Sc1nc2ccccc2s1 | 11.3% | – |
| CCc1ccc(Br)cc1 | 1.04% | – |
| CCC(=O)C(=O)CC | -0.526% | – |
| COC(=O)c1ccccc1OC | 0.572% | – |
| C=CCCC(=O)/C=C/C1C(C)=CCCC1(C)C (stereo not given) | -0.413% | – |
| O=C(O)CN(CCN(CC(=O)O)CC(=O)O)CC(=O)O | 0.474% [at 3.27 µM, active compounds read high] | – |
| O=C1NC(=O)[C@@H]2CC=CC[C@H]12 | -3.39% | – |
| O=S(=O)(O)c1ccccc1/C=C/c1ccc(-c2ccc(/C=C/c3ccccc3S(=O)(=O)O)cc2)cc1 | -2.28% | – |
| CN1CCCCC1CCN1c2ccccc2Sc2ccc(S(C)=O)cc21 (stereo not given) | -5.52% [at 42.5 µM, active compounds read high] | – |
| CC(C)OC(=O)C(O)(CC(=O)O)CC(=O)O | 0.07% | – |
| C=Cc1ccccc1C=C | -0.139% [at 240 µM, active compounds read high] | – |
| CCN(CC)c1ccc2c(-c3ccc(S(=O)(=O)O)cc3S(=O)(=O)[O-])c3ccc(=[N+](CC)CC)cc-3oc2c1 | -6.02% | – |

From PubChem BioAssay (Tox21)
